Reference: PubChem BioAssay (NCATS)
“And” between values parts separate entries of the source, which are not always exact repeats. Equal entries are not always repeated. Results filed as inconclusive are left out. Unmarked numbers belong to inactive results. The source made the active and inactive calls. Calls come from the whole dose curve; as a rule, active = well fitted curve in the direction sought with a large enough effect; inconclusive = small, poorly fitted or top-dose-only effect, or another doubt; inactive = no such curve, though single readings can be large; an effect the other way counts as inactive or inconclusive.

What was measured:
CRL-7250 = normal cell line; assay: Cytotoxic Profiling of Annotated Libraries Using Quantitative High-Throughput Screening (AID 1296008); conditions: Five cell lines viability, CellTiter-Glo ATP luminescence, 48-72 h; max response: active compounds read low; note: nearly all actives have a fitted effect of over 60% in size
Outline: (§1)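 Cells exposed to compounds for 48 or 72 hr at 37 degrees Celsius. Viability read as ATP-coupled luminescence with CellTiter-Glo after 10 min at room temperature.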

HaCat [1] = assay: as above; conditions: Five cell lines viability, CellTiter-Glo ATP luminescence, 48-72 h; max response: active compounds read low
Outline: as §1

KB-3-1 = assay: as above; conditions: Five cell lines viability, CellTiter-Glo ATP luminescence, 48-72 h; max response: active compounds read low
Outline: as §1

NIH3T3 [2] = assay: as above; conditions: Five cell lines viability, CellTiter-Glo ATP luminescence, 48-72 h; max response: active compounds read low
Outline: as §1

MCC-13 = assay: qHTS assay to identify novel small-molecules to repurpose for Merkel cell carcinoma treatment (AID 1296009); conditions: MCC and control cell lines, CellTiter-Glo viability, 72 h; series mostly up to 46 µM; note: nearly all actives have a fitted effect of over 60% in size
Outline: (§2)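 Cells were treated for 72 hr at 37 degree celsius with compounds in 8- or 11-point dose response. Viability was read by CellTiter-Glo luminescence, normalized to no-cell (cytotoxicity) and DMSO controls.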

MCC-26 = assay: as above; conditions: MCC and control cell lines, CellTiter-Glo viability, 72 h; series mostly up to 46 µM
Outline: as §2

MKL-1 = assay: as above; conditions: MCC and control cell lines, CellTiter-Glo viability, 72 h; series mostly up to 46 µM
Outline: as §2

MKL-2 = assay: as above; conditions: MCC and control cell lines, CellTiter-Glo viability, 72 h; series mostly up to 46 µM
Outline: as §2

UISO = assay: as above; conditions: MCC and control cell lines, CellTiter-Glo viability, 72 h; series mostly up to 46 µM
Outline: as §2

WaGa = assay: as above; conditions: MCC and control cell lines, CellTiter-Glo viability, 72 h; series mostly up to 46 µM
Outline: as §2

HACAT [3] = assay: as above; conditions: MCC and control cell lines, CellTiter-Glo viability, 72 h; at 44.8 µM (top of the series) unless noted
Outline: as §2

HEK293T [4] = assay: as above; conditions: MCC and control cell lines, CellTiter-Glo viability, 72 h; series mostly up to 44.8 µM
Outline: as §2

NIH3T3 [5] = assay: as above; conditions: MCC and control cell lines, CellTiter-Glo viability, 72 h; at 44.8 µM (top of the series) unless noted
Outline: as §2

CASKI = assay: Primary qHTS to identify gynecologic anti-cancer compounds using libraries of approved drugs and bioactive compounds (AID 1345084); conditions: Gynecologic cancer cell panel viability, ATPlite luminescence, 48 h; series mostly up to 57.5 µM; note: nearly all actives have a fitted effect of over 55% in size
Outline: (§3)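 In this quantitative HTS, cell killing is estimated from loss of ATP-dependent luciferase light. Cells see five compound concentrations over a 48 h exposure.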

HeLa = assay: as above; conditions: Gynecologic cancer cell panel viability, ATPlite luminescence, 48 h; series mostly up to 57.5 µM
Outline: as §3

Hek293T [6] = assay: as above; conditions: Gynecologic cancer cell panel viability, ATPlite luminescence, 48 h, control line for the selectivity index; series mostly up to 57.5 µM
Outline: as §3

C33A = assay: as above; conditions: Gynecologic cancer cell panel viability, ATPlite luminescence, 48 h; series mostly up to 57.5 µM
Outline: as §3

Es-2 = assay: as above; conditions: Gynecologic cancer cell panel viability, ATPlite luminescence, 48 h; series mostly up to 57.5 µM
Outline: as §3

JEG-3 = assay: as above; conditions: Gynecologic cancer cell panel viability, ATPlite luminescence, 48 h; series mostly up to 57.5 µM
Outline: as §3
% is set by controls: 0 for no effect and ±100 for the full control effect; potency is the fitted concentration of half-maximal effect.

`COc1ccnc2[nH]cc(C(=O)C(=O)N3CCN(C(=O)c4ccccc4)C[C@@H]3C)c12` gave a max response (CRL-7250) of -9.05%, a max response (HaCat [1]) of -2.32% and a max response (KB-3-1) of 3.92%. For the same compound, the max response (NIH3T3 [2]) was -11.5%, the Potency (MCC-13) was “inactive” and the Potency (MCC-26) was “inactive”. The Potency (MKL-1) was “inactive”, the Potency (MKL-2) was “inactive” and the Potency (UISO) was “inactive”. The Potency (WaGa) was “inactive”.

`CC(C)c1cnn2c(NCc3ccccc3)cc(NCCCCCCN)nc12` was tested, and the outcome (CRL-7250) was “inactive”, the outcome (HaCat [1]) was “inactive” and the max response (KB-3-1) was 3.97%. For the same compound, the max response (NIH3T3 [2]) was 0.624%, the outcome (HACAT [3]) was “inactive” and the Potency (MCC-13) was “inactive”. For the same compound, the Potency (MCC-26) was “inactive”, the Potency (UISO) was “inactive” and the Potency (WaGa) was “inactive”.

With `C=CCNc1c(O)cc2c(O)c1C[C@@H](C)C[C@H](OC)[C@@H](O)[C@@H](C)C=C(C)[C@H](OC(N)=O)[C@@H](OC)C=CC=C(C)C(=O)N2` the Potency (CRL-7250) was 37.2 nM (active), the Potency (HaCat [1]) was 0.372 µM (active) and the Potency (KB-3-1) was 0.0935 µM (active). For the same compound, the Potency (NIH3T3 [2]) was 590 nM (active), the Potency (MCC-13) was 5.9 µM (active) and the Potency (MKL-1) was 11.8 µM (active). For the same compound, the Potency (UISO) was 2.35 µM (active) and the Potency (WaGa) was 2.09 µM (active).

With `c1cc(CN2CCCNCCNCCCNCC2)ccc1CN1CCCNCCNCCCNCC1` the max response (CRL-7250) was -0.856%, the max response (HaCat [1]) was -12.9% and the max response (KB-3-1) was -8.95%. For the same compound, the max response (NIH3T3 [2]) was -1.27%, the Potency (HEK293T [4]) was “inactive” and the Potency (MCC-13) was “inactive”. For the same compound, the Potency (MCC-26) was “inactive”, the Potency (MKL-1) was “inactive” and the Potency (MKL-2) was “inactive”. For the same compound, the Potency (UISO) was “inactive” and the Potency (WaGa) was “inactive”.

`C=CC[C@@H]1C=C(C)C[C@H](C)C[C@H](OC)[C@H]2O[C@@](O)(C(=O)C(=O)N3CCCC[C@H]3C(=O)O[C@H](C(C)=C[C@@H]3CC[C@H](O)[C@H](OC)C3)[C@@H](C)[C@@H](O)CC1=O)[C@@H](C)C[C@@H]2OC` was tested, and the max response (CRL-7250) was -10%, the outcome (HaCat [1]) was “inactive” and the outcome (KB-3-1) was “inactive”. For the same compound, the outcome (NIH3T3 [2]) was “inactive”, the outcome (HACAT [3]) was “inactive” and the Potency (MCC-26) was “inactive”. The outcome (NIH3T3 [5]) was “inactive”.

`CS(=O)(=O)N1CCc2c(-c3cnc(N)nc3)nc(N3CCOCC3)nc21` was tested, and the Potency (CRL-7250) was 935 nM (active), the Potency (HaCat [1]) was 1.16 µM (active) and the Potency (KB-3-1) was 4.61 µM (active). The Potency (NIH3T3 [2]) was 743 nM (active) and 1.84 µM (active), the Potency (MCC-13) was “inactive” and the Potency (MKL-1) was “inactive”. For the same compound, the Potency (MKL-2) was “inactive”, the Potency (CASKI) was 2 µM (active) and the Potency (HeLa) was 3.55 µM (active). For the same compound, the Potency (Hek293T [6]) was 3.55 µM (active).

`C=CC1=C(C(=O)O)N2C(=O)[C@@H](NC(=O)C(=NO)c3csc(N)n3)[C@H]2SC1` was tested, and the outcome (CRL-7250) was “inactive”, the max response (HaCat [1]) was 4.35% and the max response (KB-3-1) was 4.36%. For the same compound, the outcome (NIH3T3 [2]) was “inactive”, the Potency (MCC-13) was “inactive” and the Potency (MCC-26) was “inactive”. For the same compound, the Potency (MKL-1) was “inactive”, the Potency (MKL-2) was “inactive” and the outcome (NIH3T3 [5]) was “inactive”. The Potency (UISO) was “inactive” and the Potency (WaGa) was “inactive”.

With `CCN(CC)Cc1ccc2cc(COC(=O)Nc3ccc(C(=O)NO)cc3)ccc2c1` the Potency (CRL-7250) was 7430 nM (active), the Potency (HaCat [1]) was 1.3 µM (active) and the Potency (KB-3-1) was 1.16 µM (active). The Potency (NIH3T3 [2]) was 2310 nM (active), the Potency (MKL-1) was 1.87 µM (active) and the Potency (MKL-2) was 590 nM (active). The Potency (UISO) was 3.72 µM (active), the Potency (WaGa) was 0.526 µM (active) and the Potency (C33A) was 3.55 µM (active). For the same compound, the Potency (CASKI) was 6.31 µM (active), the Potency (Es-2) was 6.31 µM (active) and the Potency (HeLa) was 6.31 µM (active). For the same compound, the Potency (Hek293T [6]) was 10 µM (active) and the Potency (JEG-3) was 3.55 µM (active).

In the case of `C=C1C(=CC=C2CCC[C@]3(C)[C@@H]([C@H](C)CCCC(C)(C)O)CC[C@@H]23)C[C@@H](O)C[C@@H]1O`, the max response (CRL-7250) is reported as -5.17%, the outcome (HaCat [1]) is reported as “inactive” and the max response (KB-3-1) is reported as -11.2%. The Potency (NIH3T3 [2]) was 3.3 nM (active), the outcome (HACAT [3]) was “inactive” and the Potency (MKL-1) was 16.6 µM (active). For the same compound, the Potency (MKL-2) was 6620 nM (active) and the Potency (WaGa) was 1.48 µM (active).

`CC(C)(O)[C@H]1CC[C@@](C)([C@H]2[C@@H](O)C[C@@]3(C)[C@@H]4C[C@H](O[C@@H]5O[C@H](CO)[C@@H](O)[C@H](O)[C@@H]5O)[C@H]5C(C)(C)[C@@H](O[C@@H]6OC[C@@H](O)[C@H](O)[C@@H]6O)CC[C@@]56C[C@@]46CC[C@]23C)O1` was tested, and the outcome (CRL-7250) was “inactive”, the max response (HaCat [1]) was -6.06% and the max response (KB-3-1) was 2.16%. For the same compound, the outcome (NIH3T3 [2]) was “inactive”, the Potency (MCC-13) was “inactive” and the Potency (MKL-1) was “inactive”. The Potency (MKL-2) was “inactive”, the outcome (NIH3T3 [5]) was “inactive” and the Potency (UISO) was “inactive”. The Potency (WaGa) was “inactive”.

`C[C@H](NC(=O)[C@@H](O)c1cc(F)cc(F)c1)C(=O)N[C@@H]1C(=O)N(C)c2ccccc2-c2ccccc21` showed a max response (CRL-7250) of -10.4%, a max response (HaCat [1]) of -6.76% and a max response (KB-3-1) of -9.73%. The max response (NIH3T3 [2]) was -4.85%, the Potency (MCC-13) was “inactive” and the Potency (MCC-26) was “inactive”. The Potency (MKL-1) was “inactive”, the Potency (MKL-2) was “inactive” and the Potency (UISO) was “inactive”. For the same compound, the Potency (WaGa) was “inactive”.

`CC(C)C[C@H](NC(=O)[C@@H](NC(=O)c1cccc(-c2ccccc2)n1)[C@@H](C)O)B(O)O` was tested, and the Potency (CRL-7250) was 92 nM (active), the Potency (HaCat [1]) was 526 nM (active) and 580 nM (active) and the Potency (KB-3-1) was 187 nM (active) and 184 nM (active). For the same compound, the Potency (NIH3T3 [2]) was 118 nM (active) and 116 nM (active), the Potency (MCC-13) was 0.264 µM (active) and the Potency (MCC-26) was 148 nM (active). For the same compound, the Potency (MKL-2) was 41.8 nM (active), the Potency (WaGa) was 0.0833 µM (active) and the Potency (CASKI) was 0.112 µM (active). For the same compound, the Potency (Es-2) was 0.251 µM (active), the Potency (HeLa) was 0.631 µM (active) and the Potency (Hek293T [6]) was 0.316 µM (active).

Work on `CCn1c(=O)c2c(nc(C=Cc3ccc(OC)c(OC)c3)n2C)n(CC)c1=O` yielded a max response (CRL-7250) of -2.94%, a max response (HaCat [1]) of -8.26% and a max response (KB-3-1) of 9.4%. The outcome (NIH3T3 [2]) was “inactive”, the Potency (MCC-13) was “inactive” and the Potency (MCC-26) was “inactive”. The Potency (MKL-1) was “inactive”, the outcome (NIH3T3 [5]) was “inactive” and the Potency (UISO) was “inactive”. For the same compound, the Potency (WaGa) was “inactive”, the Potency (C33A) was “inactive” and the Potency (CASKI) was “inactive”. The Potency (Es-2) was “inactive”, the Potency (HeLa) was “inactive” and the Potency (Hek293T [6]) was “inactive”. For the same compound, the Potency (JEG-3) was “inactive”.
